This passage reports z-score results from PubChem BioAssay.

Values without a mark were called inactive. The source made the active and inactive calls.

The nature of the first test: CREB reporter modulators without forskolin, primary screen, cell-based, PC12, CRE-LacZ reporter, unstimulated (AID 1145). The note with it: no forskolin, luminescence, 4.5 h, higher = more signal, called active from +8 up or from −8 down.
For the compound `CC(CCN1CCCc2nc(C)c(C)cc21)=NO[C@@H](C)c1cc(-c2c(C)cc(C)cc2C)no1`, the z-score is -0.0591.

Consider `O=C1[C@H]2[C@H]3[C@H](O)[C@H](O)CC(=NO[C@@H]4O[C@H](CO)[C@@H](O)[C@H](O)[C@H]4O)[C@H]3CC[C@H]2C(=O)N1c1cccc(Oc2ccccc2)c1`, for which the z-score was -0.838.

With `CCOC(=O)NN=C1C[C@@H](O)[C@@H](O)[C@@H]2[C@@H]3C(=O)N(c4ccc(F)cc4F)C(=O)[C@@H]3CC[C@@H]12`, the z-score was -0.0211.

On to `C[C@H]1CC[C@H]2C(=O)OC(CO)CN2[C@@H]1c1ccc(Br)cc1` (some centres not stated), for which the z-score is -0.527.

In the case of `Cn1c(=O)n2n(c1=O)[C@H]1[C@H](O)[C@@H]3O[C@@H]3C(=NOCc3ccccc3)[C@H]1CC2`, the z-score was -0.0211.

As for `O=c1n(-c2ccccc2)c(=O)n2n1CC[C@@H]1C(=NOCc3ccccc3)[C@H]3O[C@H]3[C@@H](O)[C@@H]12`, the z-score was -0.385.

With `C[C@@H]1CC[C@H]2C(=O)O[C@@H](Cc3ccccc3)CN2[C@H]1c1ccc(Br)cc1`, the z-score was 0.583.

With `CO[C@H]1COC(=O)[C@@H](C)COC(=O)[C@H](C)NC(=O)CC=C[C@H]1C`, the z-score was -0.115.

Regarding `CO[C@H]1COC(=O)CC=C[C@H](C)[C@@H](OC)COC(=O)[C@@H](C)COC(=O)CC=C[C@@H]1C`, the z-score was -0.292.

As for `COC(=O)CC=C[C@@H](C)[C@@H](C=NOCC[C@@H]1C=C[C@H](OC(C)=O)[C@@H](COC(C)=O)O1)NS(=O)(=O)c1ccc(C)cc1`, the z-score is 1.28.

Turning to `CCOC(=O)CCN1C(=O)[C@H]2[C@H]3[C@H](O)[C@H](O)CC(=NNC(=O)OCc4ccccc4)[C@@H]3CC[C@H]2C1=O`, the z-score is 0.161.

Regarding `CC(C)=CCCC(C)=CCON=C1C[C@@H](O)[C@@H](O)[C@@H]2[C@@H]3C(=O)N(Cc4ccccc4)C(=O)[C@@H]3CC[C@@H]12`, the z-score is -0.478.

Take `C[C@@H](ON=C1[C@H]2CCn3c(=O)n(-c4ccccc4)c(=O)n3[C@H]2[C@H](O)[C@@H]2O[C@H]12)c1cn([C@@H]2COC[C@H]2O)nn1`: the z-score is 0.085.

Take `COc1cc(O)c(C(=O)C=Cc2ccc3c(c2)OCO3)c(OC)c1`: the z-score was 0.286.

`COC(=O)CC=C[C@@H](C)[C@@H](C=NO[C@H](C)c1cn([C@H](CO)Cc2ccccc2)nn1)NS(=O)(=O)c1ccc(C)cc1`: the z-score is 1.98.

For `COc1ccc(O[C@H]2C=C[C@@H](c3ccccc3)O[C@@H]2COC(=O)CCC(C)=NO[C@@H]2O[C@H](COC(C)=O)[C@@H](OC(C)=O)[C@H](OC(C)=O)[C@H]2OC(C)=O)cc1`, the z-score is 2.85.

Regarding `CCOC(=O)NN=C1C[C@@H](O)[C@@H](O)[C@@H]2[C@@H]3C(=O)N(Cc4ccc5c(c4)OCO5)C(=O)[C@@H]3CC[C@H]12`, the z-score was -0.658.

In the case of `CCOC(=O)[C@H](CC(C)C)NC(=O)CCC1CC(OC(=O)NCc2cccc3ccccc23)CC2(CCCC(COC(=O)NCCC(C)C)O2)O1` (some centres not stated), the z-score is 0.563.

On to `CC(C)=CCCC(C)=CCON=C1C[C@@H](O)[C@@H](O)[C@@H]2[C@@H]3C(=O)N(C[C@@H]4CCCO4)C(=O)[C@@H]3CC[C@H]12`, for which the z-score is -0.384.

With `CC=CC1=C(CO)C(=O)[C@@H]2O[C@@H]2C1=O`, the z-score was 0.0178.

Take `CO[C@H]1COC(=O)CCC[C@@H](C)[C@H](OC)COC(=O)[C@@H](C)NC(=O)CC=C[C@@H]1C`: the z-score was -0.58.

Take `COc1ccc(O[C@H]2C=C[C@@H](c3ccccc3)O[C@@H]2COC(=O)CCC(C)=NOC[C@@H](O)[C@H]2O[C@@H]3OC(C)(C)O[C@@H]3[C@H]2O)cc1`: the z-score is -1.14.

In the case of `O=C(NN=C1C[C@@H](O)[C@@H](O)[C@@H]2[C@@H]3C(=O)N(Cc4ccccc4)C(=O)[C@@H]3CC[C@@H]12)OCc1ccccc1`, the z-score was 0.248.

Consider `CCOC(=O)[C@H](CC(C)C)NC(=O)CCC1CC(OC(=O)NCc2cccc3ccccc23)CC2(CCCC(COC(=O)NCCc3ccc(Cl)cc3)O2)O1` (some centres not stated), for which the z-score was -0.707.

On to `CO[C@@H]1C=CCC(=O)N2CCC[C@H]2C(=O)OC[C@@H](C)C(=O)OC[C@H]1C`, for which the z-score was -0.0234.

`CC(C)CON=C1C[C@@H](O)[C@@H](O)[C@@H]2[C@@H]3C(=O)N(C4CCCCC4)C(=O)[C@@H]3CC[C@H]12`: the z-score was 1.7.

The nature of a further test: CREB reporter modulators under forskolin, primary screen, cell-based, PC12, CRE-LacZ reporter, forskolin-stimulated (AID 1146).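 Also: PC12 cells with 6xCRE LacZ reporter stimulated by forskolin 10 µM; beta-galactosidase reporter signal reflecting CREB driven transcription.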 The note with it: luminescence, 4.5 h, higher = more signal, called active from +8 up or from −8 down.
Take `CC(CCN1CCCc2nc(C)c(C)cc21)=NOC(C)CN1CCCCc2nc(C)c(C)cc21` (configuration not stated): the z-score was 0.527.

Turning to `CCN1C(=O)[C@@H]2[C@H]3C(=CC[C@@H]2C1=O)C1(OCCCO1)[C@H]1O[C@H]1[C@H]3O`, the z-score was 23.3 (active).

Turning to `Cc1ccc(S(=O)(=O)N[C@@H]2COC(=O)[C@@H](C)COC(=O)CC=C[C@H]2C)cc1`, the z-score was -0.549.

Regarding `COC(=O)C1=C(C)N(Cc2ccccc2)[C@]23O[C@](C(=O)OC)(C(=O)N2[C@@H]1c1ccccc1)C(C(=O)OC)=C3C(=O)OC`, the z-score was -1.61.

Regarding `CC(C)CON=C1C[C@@H](O)[C@@H](O)[C@@H]2[C@@H]3C(=O)N(c4ccc(F)cc4F)C(=O)[C@@H]3CC[C@H]12`, the z-score was -0.907.

For the compound `CCOC(=O)CCN1C(=O)[C@H]2[C@H]3[C@H](O)[C@H](O)CC(=NOCC(C)C)[C@H]3CC[C@H]2C1=O`, the z-score is 0.357.

`CC(C)=CCCC(C)=CCON=C1C[C@@H](O)[C@@H](O)[C@@H]2[C@@H]3C(=O)N(C(C)(C)C)C(=O)[C@@H]3CC[C@H]12`: the z-score was 0.871.

For `C[C@H]1CC[C@H]2C(=O)O[C@H](COc3ccc(C(C)(C)C)cc3)CN2[C@@H]1c1ccc(Br)cc1`, the z-score was -0.466.

Take `COC(=O)CC=C[C@@H](C)[C@@H](C=NO[C@@H]1O[C@H](COC(C)=O)[C@@H](OC(C)=O)[C@H](OC(C)=O)[C@H]1OC(C)=O)NS(=O)(=O)c1ccc(C)cc1`: the z-score was 1.02.

For the compound `CCOC(=O)[C@H](CC(C)C)NC(=O)CCC1CC(OC(=O)NCc2cccc3ccccc23)CC2(CCCC(COC(=O)NCc3ccncc3)O2)O1` (some centres not stated), the z-score was 0.633.

With `CC(CCN1CCCc2nc(C)c(C)cc21)=NO[C@@H](C)c1cc(-c2c(C)cc(C)cc2C)no1`, the z-score was -0.559.

For `O=C1[C@H]2[C@H]3[C@H](O)[C@H](O)CC(=NO[C@@H]4O[C@H](CO)[C@@H](O)[C@H](O)[C@H]4O)[C@H]3CC[C@H]2C(=O)N1c1cccc(Oc2ccccc2)c1`, the z-score was -0.462.

Consider `CCOC(=O)NN=C1C[C@@H](O)[C@@H](O)[C@@H]2[C@@H]3C(=O)N(c4ccc(F)cc4F)C(=O)[C@@H]3CC[C@@H]12`, for which the z-score is 0.34.

On to `C[C@H]1CC[C@H]2C(=O)OC(CO)CN2[C@@H]1c1ccc(Br)cc1` (some centres not stated), for which the z-score was -1.43.

Take `Cn1c(=O)n2n(c1=O)[C@H]1[C@H](O)[C@@H]3O[C@@H]3C(=NOCc3ccccc3)[C@H]1CC2`: the z-score was 0.383.

Consider `O=c1n(-c2ccccc2)c(=O)n2n1CC[C@@H]1C(=NOCc3ccccc3)[C@H]3O[C@H]3[C@@H](O)[C@@H]12`, for which the z-score is -0.314.

On to `C[C@@H]1CC[C@H]2C(=O)O[C@@H](Cc3ccccc3)CN2[C@H]1c1ccc(Br)cc1`, for which the z-score is -0.143.

Regarding `CO[C@H]1COC(=O)[C@@H](C)COC(=O)[C@H](C)NC(=O)CC=C[C@H]1C`, the z-score was -0.959.

Turning to `CO[C@H]1COC(=O)CC=C[C@H](C)[C@@H](OC)COC(=O)[C@@H](C)COC(=O)CC=C[C@@H]1C`, the z-score is -1.02.

Take `COC(=O)CC=C[C@@H](C)[C@@H](C=NOCC[C@@H]1C=C[C@H](OC(C)=O)[C@@H](COC(C)=O)O1)NS(=O)(=O)c1ccc(C)cc1`: the z-score was 0.378.

On to `CCOC(=O)CCN1C(=O)[C@H]2[C@H]3[C@H](O)[C@H](O)CC(=NNC(=O)OCc4ccccc4)[C@@H]3CC[C@H]2C1=O`, for which the z-score was -0.244.

As to `CC(C)=CCCC(C)=CCON=C1C[C@@H](O)[C@@H](O)[C@@H]2[C@@H]3C(=O)N(Cc4ccccc4)C(=O)[C@@H]3CC[C@@H]12`, the z-score is -0.0093.

For `C[C@@H](ON=C1[C@H]2CCn3c(=O)n(-c4ccccc4)c(=O)n3[C@H]2[C@H](O)[C@@H]2O[C@H]12)c1cn([C@@H]2COC[C@H]2O)nn1`, the z-score was 0.258.

On to `COc1cc(O)c(C(=O)C=Cc2ccc3c(c2)OCO3)c(OC)c1`, for which the z-score is 0.528.

As for `COC(=O)CC=C[C@@H](C)[C@@H](C=NO[C@H](C)c1cn([C@H](CO)Cc2ccccc2)nn1)NS(=O)(=O)c1ccc(C)cc1`, the z-score is 0.767.

Turning to `COc1ccc(O[C@H]2C=C[C@@H](c3ccccc3)O[C@@H]2COC(=O)CCC(C)=NO[C@@H]2O[C@H](COC(C)=O)[C@@H](OC(C)=O)[C@H](OC(C)=O)[C@H]2OC(C)=O)cc1`, the z-score was 0.847.

For `CCOC(=O)NN=C1C[C@@H](O)[C@@H](O)[C@@H]2[C@@H]3C(=O)N(Cc4ccc5c(c4)OCO5)C(=O)[C@@H]3CC[C@H]12`, the z-score is 0.619.

Turning to `CCOC(=O)[C@H](CC(C)C)NC(=O)CCC1CC(OC(=O)NCc2cccc3ccccc23)CC2(CCCC(COC(=O)NCCC(C)C)O2)O1` (some centres not stated), the z-score was -0.535.

With `CC(C)=CCCC(C)=CCON=C1C[C@@H](O)[C@@H](O)[C@@H]2[C@@H]3C(=O)N(C[C@@H]4CCCO4)C(=O)[C@@H]3CC[C@H]12`, the z-score was 0.174.

Turning to `CC=CC1=C(CO)C(=O)[C@@H]2O[C@@H]2C1=O`, the z-score is 3.64.

Regarding `CO[C@H]1COC(=O)CCC[C@@H](C)[C@H](OC)COC(=O)[C@@H](C)NC(=O)CC=C[C@@H]1C`, the z-score was -0.041.
